Measured values reported in PubChem BioAssay (NCATS).
Inconclusive results are not listed. Active and inactive are the calls of the source. Unless noted, calls come from the whole dose curve; as a rule, active = well fitted curve in the direction sought with a large enough effect; inconclusive = small, poorly fitted or top-dose-only effect, or another doubt; inactive = no such curve, though single readings can be large; an effect the other way counts as inactive or inconclusive.

Assays:
[1] = molecular target: Lysosomal acid glucosylceramidase (Homo sapiens) (UniProt P04062); assay: Glucocerebrosidase-p2 (AID 348; in the data active = potency below about 10 µM; note: potency is the fitted concentration of half-maximal effect); conditions: purified GBA, blue fluorogenic substrate, 40 min
Sequence of Lysosomal acid glucosylceramidase (Homo sapiens) (P04062 whole entry, looked up): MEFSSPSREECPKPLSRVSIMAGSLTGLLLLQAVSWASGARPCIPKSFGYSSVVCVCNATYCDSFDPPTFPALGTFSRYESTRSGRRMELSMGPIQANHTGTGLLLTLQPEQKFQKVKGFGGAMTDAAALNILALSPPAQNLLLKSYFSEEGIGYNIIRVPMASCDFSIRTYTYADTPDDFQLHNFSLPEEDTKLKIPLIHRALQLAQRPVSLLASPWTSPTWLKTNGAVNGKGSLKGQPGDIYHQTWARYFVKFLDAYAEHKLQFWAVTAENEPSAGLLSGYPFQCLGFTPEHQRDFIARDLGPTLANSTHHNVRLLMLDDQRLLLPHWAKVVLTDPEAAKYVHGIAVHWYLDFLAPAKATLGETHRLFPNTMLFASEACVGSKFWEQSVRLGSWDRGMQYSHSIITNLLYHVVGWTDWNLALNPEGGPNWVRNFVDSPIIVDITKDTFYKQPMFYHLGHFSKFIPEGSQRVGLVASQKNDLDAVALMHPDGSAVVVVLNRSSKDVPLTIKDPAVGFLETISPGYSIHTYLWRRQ
How it was run: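 Compounds titrated from 0.6 nM upwards against 0.2 nM enzyme in pH 5.9 citric acid/KH2PO4, taurocholate, tween-20; blue fluorogenic substrate 80 uM, 40 min room temperature, stopped and read Ex 365/Em 440 for AC50.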

[2] = AP1 Signaling Pathway (AID 357; active = well fitted curve in either direction with a large enough effect, not every such curve was filed as active;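 note: ME-180 reporter cells stimulated with EGF at its EC50 level; % is set by controls: 0 for no effect and ±100 for the full control effect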); conditions: ME-180 AP-1-bla reporter, EGF-induced, beta-lactamase ratio, 5 h; at 7.69 µM (top of the series) unless noted
How it was run: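 AP-1-bla ME-180 cells, Opti-MEM + 0.5% dialyzed FBS, plated overnight 37 °C. Cpd titration + EC50 EGF, 5 h 37 °C. CCF4 2.5 h RT; ex 405, em 460/530 ratio → %activity, AC50.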

[3] = molecular target: Cytochrome P450 1A2 (Homo sapiens) (UniProt P05177); assay: p450-cyp1a2 (AID 410; calls by dose curve; note: potency is the fitted concentration of half-maximal effect;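 for activity change, negative = inhibition: -100% = full effect of reference inhibitor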)
Sequence of Cytochrome P450 1A2 (Homo sapiens) (P05177 whole entry, looked up): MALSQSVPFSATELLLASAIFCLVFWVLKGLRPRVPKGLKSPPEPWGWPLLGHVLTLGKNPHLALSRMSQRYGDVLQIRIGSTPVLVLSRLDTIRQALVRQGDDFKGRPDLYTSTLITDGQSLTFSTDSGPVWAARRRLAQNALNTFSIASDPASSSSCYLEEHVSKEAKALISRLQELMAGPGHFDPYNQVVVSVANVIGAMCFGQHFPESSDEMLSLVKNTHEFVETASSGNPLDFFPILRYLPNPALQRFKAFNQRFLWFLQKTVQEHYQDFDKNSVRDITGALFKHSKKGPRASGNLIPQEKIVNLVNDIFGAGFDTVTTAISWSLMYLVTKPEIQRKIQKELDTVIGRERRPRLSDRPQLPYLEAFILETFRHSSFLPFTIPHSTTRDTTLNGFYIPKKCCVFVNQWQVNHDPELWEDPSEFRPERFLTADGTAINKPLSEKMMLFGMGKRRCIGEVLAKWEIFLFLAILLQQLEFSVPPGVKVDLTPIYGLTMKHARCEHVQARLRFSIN
How it was run: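 Inhibition was calculated relative to 57 uM furafylline (full inhibition). The reaction used human CYP1A2 at 20nM with Luciferin-ME at its Km, 100uM, driven by an NADPH-regenerating system for 60 min at room temperature.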

[4] = Stat Signaling Pathway (AID 446; active = well fitted curve in either direction with a large enough effect, not every such curve was filed as active;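 note: ME-180 cervical cancer cells given 40 pM IL-6 alongside compound; SIE-controlled beta-lactamase reporter measured as 460/530 nm FRET emission ratio; % is set by controls: 0 for no effect and ±100 for the full control effect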); conditions: ME-180 SIE beta-lactamase reporter, IL-6 stimulated, 5 h; at 7.69 µM (top of the series) unless noted
How it was run: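 ME-180 cells carrying a SIE-driven beta-lactamase reporter are stimulated with 40 pM IL-6 for 5 h at 37C in the presence of compound. The 460/530 nm FRET substrate ratio is read after 2.5 h at RT. Data are normalised to 300 pM IL-6 and to 125 nM JAK inhibitor controls.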

[5] = molecular target: Glucocorticoid receptor (Homo sapiens) (UniProt P04150); assay: GR-EFC Redistribution (AID 451; calls by dose curve; note: potency is the fitted concentration of half-maximal effect); conditions: CHO-K1 GR-EFC translocation, beta-gal luminescence, 2 h
Sequence of Glucocorticoid receptor (Homo sapiens) (P04150 whole entry, looked up, the tested form may be a part): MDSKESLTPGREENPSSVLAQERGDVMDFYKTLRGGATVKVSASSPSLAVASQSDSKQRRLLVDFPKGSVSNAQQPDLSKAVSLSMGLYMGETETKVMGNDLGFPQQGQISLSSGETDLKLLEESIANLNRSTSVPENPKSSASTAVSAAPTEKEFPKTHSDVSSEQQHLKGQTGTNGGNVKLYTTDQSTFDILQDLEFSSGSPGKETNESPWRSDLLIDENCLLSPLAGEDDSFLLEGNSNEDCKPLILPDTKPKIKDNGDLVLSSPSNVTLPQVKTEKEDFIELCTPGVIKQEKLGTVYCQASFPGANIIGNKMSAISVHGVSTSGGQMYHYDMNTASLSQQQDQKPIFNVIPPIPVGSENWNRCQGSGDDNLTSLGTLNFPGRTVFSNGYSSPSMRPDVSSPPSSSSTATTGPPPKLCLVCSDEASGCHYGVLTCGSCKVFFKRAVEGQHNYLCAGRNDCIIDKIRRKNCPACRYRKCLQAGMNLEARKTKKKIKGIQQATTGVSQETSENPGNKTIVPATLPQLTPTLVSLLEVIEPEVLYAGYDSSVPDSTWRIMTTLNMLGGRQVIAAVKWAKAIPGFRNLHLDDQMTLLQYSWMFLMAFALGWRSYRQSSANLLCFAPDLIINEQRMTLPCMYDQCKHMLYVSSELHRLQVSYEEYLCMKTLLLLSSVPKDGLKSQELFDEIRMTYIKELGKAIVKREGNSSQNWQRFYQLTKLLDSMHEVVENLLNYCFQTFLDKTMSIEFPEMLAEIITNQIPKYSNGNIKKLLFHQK
How it was run: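 CHO-K1 cells expressing nuclear EA and GR-ED fragments of b-gal; compounds titrated up to 46 uM final, 2 h at 37 C. GR nuclear translocation read as complemented b-gal luminescence after 1 h RT detection.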

[6] = molecular target: Mitogen-activated protein kinase 10 (Mus musculus) (UniProt Q61831); assay: JNK3 AlphaScreen Assay (AID 530; active = well fitted curve in either direction with a large enough effect, not every such curve was filed as active;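 note: kinase came from lysate of stimulated human HepG2 cells; signal reports phosphorylation of biotinylated GST-cJun 1-79 at Ser73 with 10 µM ATP; % is set by controls: 0 for no effect and ±100 for the full control effect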)
How it was run: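 qHTS format: compounds tested as titrations against IL-1beta/TNF-alpha-activated HepG2 lysate JNK3 with biotin-GST-cJun substrate and 10 uM ATP at room temperature. Loss of anti-phospho-cJun AlphaScreen signal indicates inhibition.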

[7] = molecular target: Cytochrome P450 3A4 (Homo sapiens) (UniProt P08684); assay: qHTS Assay for Activators of Cytochrome P450 3A4 (AID 885); note: nearly all actives have a fitted effect of over 65% in size
Sequence of Cytochrome P450 3A4 (Homo sapiens) (P08684 whole entry, looked up): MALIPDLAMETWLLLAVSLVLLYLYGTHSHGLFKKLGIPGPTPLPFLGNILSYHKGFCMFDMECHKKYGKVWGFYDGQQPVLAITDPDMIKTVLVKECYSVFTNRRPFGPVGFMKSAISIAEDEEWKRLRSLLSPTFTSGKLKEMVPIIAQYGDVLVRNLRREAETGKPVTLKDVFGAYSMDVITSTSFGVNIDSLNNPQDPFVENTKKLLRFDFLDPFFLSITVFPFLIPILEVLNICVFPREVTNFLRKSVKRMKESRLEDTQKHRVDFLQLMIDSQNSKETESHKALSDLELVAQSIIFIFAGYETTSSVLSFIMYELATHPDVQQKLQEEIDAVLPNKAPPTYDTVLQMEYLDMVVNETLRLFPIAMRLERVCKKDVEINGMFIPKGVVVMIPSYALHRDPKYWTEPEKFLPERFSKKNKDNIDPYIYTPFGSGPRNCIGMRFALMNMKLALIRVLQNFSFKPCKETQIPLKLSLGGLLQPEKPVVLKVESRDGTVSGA
How it was run: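 Human CYP3A4 (20 nM) with Luciferin-PPXE at 25 uM (its KM) in 200 mM KPO4; 10 min compound preincubation, then NADPH regeneration and 60 min reaction at RT. Luciferin read by luminescence; normalized to 57 uM ketoconazole full inhibition.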

[8] = qHTS Assay for Lipid Storage Modulators (AID 1519; calls by dose curve); conditions: Drosophila S3 cells, BODIPY lipid droplet/cell ratio, laser cytometry, cells loaded with oleic acid; for activity change, negative = inhibition: at 57.5 µM (top of the series)
How it was run: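 Cells seeded at 5,000 per well were treated with compounds over a concentration series and loaded with oleic acid (400 uM, as added). Lipid droplet fluorescence (488 nm excitation, 500-530 nm channel) was read by laser-scanning cytometry and normalized to 20 uM Triacsin C.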

[9] = Primary qHTS for small molecule stabilizers of the endoplasmic reticulum resident proteome: Secreted ER Calcium Modulated Protein (SERCaMP) assay (AID 1508630); note: % is set by controls: 0 for no effect and ±100 for the full control effect
How it was run: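 GLuc-SERCaMP-expressing SH-SY5Y cells, pretreated 16 h with compound, are challenged with thapsigargin to empty ER calcium stores; after 4 h, coelenterazine is added directly to the medium and luminescence is imaged.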

[10] = molecular target: Rap guanine nucleotide exchange factor 3 (Homo sapiens) (UniProt O95398); assay: Confirmatory qHTS for agonist of cAMP-regulated guanine nucleotide exchange factor 3 (EPAC1) (AID 1645881);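 note: EPAC1 catalysed release of BODIPY-GDP from Rap1B seen as fluorescence loss; 100% = effect of cAMP agonist control; nearly all actives have a fitted effect of over 75% in size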
Sequence of Rap guanine nucleotide exchange factor 3 (Homo sapiens) (O95398 whole entry, looked up): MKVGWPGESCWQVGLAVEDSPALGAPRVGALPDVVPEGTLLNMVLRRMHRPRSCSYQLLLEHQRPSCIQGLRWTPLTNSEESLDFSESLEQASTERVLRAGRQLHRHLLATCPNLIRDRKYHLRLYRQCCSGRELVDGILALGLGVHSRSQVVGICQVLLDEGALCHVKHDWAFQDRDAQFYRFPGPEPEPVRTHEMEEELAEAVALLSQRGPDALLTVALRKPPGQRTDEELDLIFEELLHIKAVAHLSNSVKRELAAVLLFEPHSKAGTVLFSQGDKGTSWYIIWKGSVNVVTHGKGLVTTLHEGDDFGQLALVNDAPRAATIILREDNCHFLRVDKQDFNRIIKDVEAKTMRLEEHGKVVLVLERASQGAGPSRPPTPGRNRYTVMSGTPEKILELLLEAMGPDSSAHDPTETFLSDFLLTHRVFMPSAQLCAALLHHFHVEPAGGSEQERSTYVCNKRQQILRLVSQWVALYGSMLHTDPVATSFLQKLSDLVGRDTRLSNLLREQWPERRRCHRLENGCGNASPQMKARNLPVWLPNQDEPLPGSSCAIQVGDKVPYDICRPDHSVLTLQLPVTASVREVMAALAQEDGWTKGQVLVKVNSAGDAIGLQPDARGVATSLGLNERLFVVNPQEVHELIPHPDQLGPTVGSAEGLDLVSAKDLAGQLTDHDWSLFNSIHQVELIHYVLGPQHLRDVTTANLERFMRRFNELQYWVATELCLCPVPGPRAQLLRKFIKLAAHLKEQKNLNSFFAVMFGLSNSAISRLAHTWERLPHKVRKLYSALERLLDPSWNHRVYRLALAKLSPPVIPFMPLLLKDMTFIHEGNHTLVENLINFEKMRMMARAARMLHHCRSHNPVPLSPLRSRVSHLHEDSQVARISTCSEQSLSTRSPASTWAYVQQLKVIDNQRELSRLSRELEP

[11] = molecular target: Rap guanine nucleotide exchange factor 4 (Homo sapiens) (UniProt Q8WZA2); assay: Confirmatory qHTS for agonist of cAMP-regulated guanine nucleotide exchange factor 4 (EPAC2) (AID 1645884);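 note: nucleotide exchange releases bodipy-GDP from Rap1 and this lowers its fluorescence; % is set by controls: 0 for no effect and ±100 for the full control effect; nearly all actives have a fitted effect of over 65% in size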
Sequence of Rap guanine nucleotide exchange factor 4 (Homo sapiens) (Q8WZA2 whole entry, looked up): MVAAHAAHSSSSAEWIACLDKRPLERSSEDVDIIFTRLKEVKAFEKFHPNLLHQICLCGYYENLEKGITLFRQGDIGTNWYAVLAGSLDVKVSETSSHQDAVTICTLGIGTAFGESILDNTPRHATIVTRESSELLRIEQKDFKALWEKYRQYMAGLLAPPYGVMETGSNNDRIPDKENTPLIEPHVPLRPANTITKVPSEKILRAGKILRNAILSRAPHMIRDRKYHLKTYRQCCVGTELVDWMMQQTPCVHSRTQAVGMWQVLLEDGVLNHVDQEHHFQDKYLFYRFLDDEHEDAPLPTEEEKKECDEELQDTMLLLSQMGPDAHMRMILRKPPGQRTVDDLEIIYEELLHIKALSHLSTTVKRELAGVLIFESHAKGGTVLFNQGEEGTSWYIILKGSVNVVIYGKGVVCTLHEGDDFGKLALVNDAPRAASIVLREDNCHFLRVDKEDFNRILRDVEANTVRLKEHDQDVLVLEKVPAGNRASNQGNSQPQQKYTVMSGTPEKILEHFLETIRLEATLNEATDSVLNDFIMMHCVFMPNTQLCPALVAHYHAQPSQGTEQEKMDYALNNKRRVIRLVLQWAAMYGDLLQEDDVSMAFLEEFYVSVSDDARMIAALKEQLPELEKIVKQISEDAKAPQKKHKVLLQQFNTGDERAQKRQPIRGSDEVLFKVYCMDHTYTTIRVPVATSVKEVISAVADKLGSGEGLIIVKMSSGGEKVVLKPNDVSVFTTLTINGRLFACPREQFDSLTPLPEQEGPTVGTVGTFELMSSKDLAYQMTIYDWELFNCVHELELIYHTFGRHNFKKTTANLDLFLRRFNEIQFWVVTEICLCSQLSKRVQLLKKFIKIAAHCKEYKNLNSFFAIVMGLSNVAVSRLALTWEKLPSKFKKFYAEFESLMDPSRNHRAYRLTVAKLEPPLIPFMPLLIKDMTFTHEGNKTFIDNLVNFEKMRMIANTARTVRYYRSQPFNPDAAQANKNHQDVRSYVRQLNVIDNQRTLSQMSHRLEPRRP

[12] = molecular target: Rap guanine nucleotide exchange factor 4 (Homo sapiens) (UniProt Q8WZA2); assay: Confirmatory qHTS for antagonist of cAMP-regulated guanine nucleotide exchange factor 4 (EPAC2) (AID 1645885); note: nearly all actives have a fitted effect of over 25% in size; note: potency is the fitted concentration of half-maximal effect
[13] = NFAT Signaling Pathway (AID 444; active = well fitted curve in either direction with a large enough effect, not every such curve was filed as active); conditions: Jurkat NFAT-bla M1, carbachol, beta-lactamase ratio, 5 h; at 7.69 µM (top of the series) unless noted
How it was run: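 Jurkat cells with NFAT-driven β-lactamase reporter and co-expressed M1 receptor, stimulated with carbachol (final 1 uM, ~EC50), compound titration, 5 h at 37 °C. CCF4 loaded 1 h at RT; 460/530 nm ratio gave %activity and AC50.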

[14] = molecular target: Glucocorticoid receptor (Homo sapiens) (UniProt P04150); assay: GR-GFP Redistribution (AID 450;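 active = compounds whose dose series gives a full or clear partial fitted curve of increased nuclear translocation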; note: potency is the fitted concentration of half-maximal effect); conditions: U2OS GR-GFP nuclear translocation, laser cytometry, 2 h
[15] = qHTS Assay for Identification of Small Molecule Agonists for Hypoxia Response Element Signaling Pathway (AID 914; active = well fitted activation curve with a large enough effect in the signal ratio, with a control signal flat, not every such curve was filed as active; the % refers to the signal ratio; note: % of control where 0% means no effect); conditions: ME-180 (cervical carcinoma) HRE-bla reporter, beta-lactamase ratio, CoCl2, 17 h; activation: stronger effect = higher value
How it was run: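 Read-out: CCF4 FRET ratio of 460nm to 530nm emission (excitation 405nm) after 2.5 hours at room temperature, taken from HRE-bla ME-180 cells that had been exposed to compound and EC50 CoCl2 for 17 hours.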

[16] = molecular target: Dual specificity protein kinase CLK4 (Homo sapiens) (UniProt Q9HAZ1); assay: qHTS Assay for Inhibitors of CDC-like Kinase 4 (Kinase-Glo Assay) (AID 1770); note: potency is the fitted concentration of half-maximal effect; nearly all actives have a fitted effect of over 65% in size
Sequence of Dual specificity protein kinase CLK4 (Homo sapiens) (Q9HAZ1 whole entry, looked up): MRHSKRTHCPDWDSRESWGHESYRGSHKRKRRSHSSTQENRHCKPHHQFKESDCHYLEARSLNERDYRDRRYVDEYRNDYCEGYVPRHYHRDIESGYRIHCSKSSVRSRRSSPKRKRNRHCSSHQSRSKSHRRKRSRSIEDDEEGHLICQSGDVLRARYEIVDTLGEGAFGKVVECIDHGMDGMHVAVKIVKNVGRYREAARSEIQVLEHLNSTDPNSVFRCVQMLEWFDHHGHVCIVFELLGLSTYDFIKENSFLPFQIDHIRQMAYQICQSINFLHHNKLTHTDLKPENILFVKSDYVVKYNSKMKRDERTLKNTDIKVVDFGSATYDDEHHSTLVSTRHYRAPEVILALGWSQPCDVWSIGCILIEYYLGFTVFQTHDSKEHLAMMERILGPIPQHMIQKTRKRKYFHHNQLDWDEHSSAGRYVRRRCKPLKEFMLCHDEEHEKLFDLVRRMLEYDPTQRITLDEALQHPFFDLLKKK
How it was run: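 25 nM Clk4 with 100 uM RS repeat peptide and 1 uM ATP (final) in Tris pH7.5, 10 mM MgCl2, 4.5 h at room temperature. Remaining ATP measured by Kinase-Glo luciferase luminescence.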

[17] = molecular target: Dual specificity protein kinase CLK4 (Homo sapiens) (UniProt Q9HAZ1); assay: qHTS Assay for Inhibitors of CDC-like Kinase 4 (ADP-Glo Assay) (AID 1771); note: nearly all actives have a fitted effect of over 70% in size; note: potency is the fitted concentration of half-maximal effect
How it was run: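 Kinase reaction: Clk4 at 25 nM, RS repeat peptide substrate at 100 uM, ATP at 1 uM, 1 hr, room temperature. Product ADP detected as luciferase signal via ADP-Glo.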

[18] = molecular target: Ubiquitin carboxyl-terminal hydrolase 1 (Homo sapiens) (UniProt O94782); assay: Inhibitors of USP1/UAF1: Pilot qHTS (AID 504865); note: nearly all actives have a fitted effect of over 35% in size; note: potency is the fitted concentration of half-maximal effect
How it was run: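 USP1/UAF1 complex at 1 nM preincubated 15 min at room temperature with compound, then Ub-Rho substrate added at 150 nM final. Fluorescence (480/540 nm) read kinetically in 50 mM HEPES pH 7.8, 0.5 mM EDTA, 1 mM TCEP, 0.1 mg/ml BSA, 0.01% Tween-20.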

[19] = molecular target: Rap guanine nucleotide exchange factor 3 (Homo sapiens) (UniProt O95398); assay: Confirmatory qHTS for antagonist of cAMP-regulated guanine nucleotide exchange factor 3 (EPAC1) (AID 1645880);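 note: plate controls were DMSO only for no effect and full effect of the ATA control for full effect; nearly all actives have a fitted effect of over 55% in size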
How it was run: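 Nucleotide exchange uses 100 nM EPAC1, 250 nM RAP1B-BODIPY-GDP and 50 uM GDP, with compounds in a concentration-titration series. After 5 min at room temperature, fluorescence (480 nm ex/540 nm em) is read every 5 min for 30 min. Data are normalized to control ATA and DMSO.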

[20] = molecular target: 3',5'-cyclic-AMP phosphodiesterase 4B (Homo sapiens) (UniProt Q07343); assay: qHTS Assay for Inhibitors of PDE-IV (AID 607; active = well fitted activation curve with a large enough effect in the main read-out, with a control signal flat, not every such curve was filed as active; note: % of control where 0% means no effect)
How it was run: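 HEK293 ACTOne cells with CNG channel (1000/well), endogenous PDE4; membrane potential dye, compounds up to 22.9 uM final. Fluorescence Ex 535/Em 590; RO 20-1724 (100 uM final) as reference.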

[21] = molecular target: Cytochrome P450 2C19 (Homo sapiens) (UniProt P33261); assay: qHTS Assay for Inhibitors and Substrates of Cytochrome P450 2C19 (AID 899); note: % is set by controls: 0 for no effect and ±100 for the full control effect; nearly all actives have a fitted effect of over 60% in size
How it was run: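 Signal comes from luciferase acting on luciferin released by CYP2C19-mediated hydroxylation of Luciferin-H EGE, 10uM (KM). Assay mix: 5nM enzyme, 50mM KPO4; 60 min at 37C with NADPH regeneration. Data normalized against 57uM ketoconazole.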

[22] = molecular target: Dual specificity protein kinase CLK4 (Homo sapiens) (UniProt Q9HAZ1); assay: qHTS Assay for Inhibitors of CDC-like Kinase 4 (ADP-FP Assay) (AID 1795);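 note: recombinant human CLK4 phosphorylating RS repeat peptide at 1 µM ATP; % is set by controls: 0 for no effect and ±100 for the full control effect; nearly all actives have a fitted effect of over 60% in size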
How it was run: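 Recombinant Clk4 (6.25 nM) phosphorylated 100 uM RS repeat peptide with 1 uM ATP in 25 mM Tris pH 7.5, 10 mM MgCl2, 0.5 mM EGTA, 2.5 mM DTT, 0.01% Triton X-100 for 1 h. ADP was detected by Transcreener ADP2 competitive fluorescence polarization after 30 min at room temperature.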

[23] = Confirmation and Secondary Assay for Modulators of Hemoglobin Beta Chain Splicing at IVS2 654 locus (AID 910);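 note: HeLa cells stably carrying EGFP split by mutant beta-globin IVS2-654 intron; % of control where 0% means no effect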
How it was run: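 HeLa cells stably expressing EGFP interrupted by β-globin IVS2-654 intron, seeded overnight in Opti-MEM/2% FCS, then treated 2 days at 37 °C. Restored splicing read as total peak GFP intensity per well by laser scanning cytometry (488 nm excitation, 500–520 nm emission); 500 nM antisense PNA as control.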

[24] = Confirmation and Secondary Assay for Modulators of Hemoglobin Beta Chain Splicing at IVS2 705 locus (AID 930);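 note: HeLa cells stably expressing the EGFP-705 splicing reporter; GFP fluorescence per well restored by corrected splicing of the IVS2-705 intron in EGFP; % of control where 0% means no effect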
How it was run: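 HeLa EGFP-705 reporter; 500 cells/well, o/n 37C 5% CO2; cpd 2 d; 488 ex/500-520 em laser scan; total peak GFP intensity/well. Ref: 500 nM […] antisense PNA.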

[25] = molecular target: Cytochrome P450 2C9 (Homo sapiens) (UniProt P11712); assay: qHTS Assay for Inhibitors and Substrates of Cytochrome P450 2C9 (AID 883); note: potency is the fitted concentration of half-maximal effect; nearly all actives have a fitted effect of over 60% in size
How it was run: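 Signal: luciferase luminescence reporting luciferin produced by CYP2C9. Conditions: 10nM enzyme, Luciferin-H 100uM at KM, 25mM KPO4, 37C, 60 min NADPH-driven reaction. Reference: 57uM sulphaphenazole as 100% inhibition.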

[26] = measured here: cell count channel max response
[27] = measured here: lipid channel max response

O=C(Nc1ccccc1)N1CCCC2(CCN(C(=O)c3cc(C(F)(F)F)cc(C(F)(F)F)c3)CC2)C1
active: Potency [3] 31.6 µM | Potency [12] 44.1 µM
inactive: Potency [1] > 11.4 µM | activity change, negative = inhibition [2] -28.2% | activity, negative = inhibition [4] -14.9% | Potency [5] > 46 µM | outcome [6] | Potency [7] | activity change, negative = inhibition [8] -0.939% | Potency [9] | outcome [10] | outcome [11]
17.1%: max response [8, 27]
16.6%: max response [8, 26]

FC(F)(F)c1ccccc1-c1nc(N2CCOCC2)c2ccccc2n1
active: Potency [16] 25.1 µM | Potency [17] 14.1 µM | Potency [18] 31.6 µM
28.1%: max response [8, 27]
22.9%: max response [8, 26]
inactive: Potency [1] > 11.4 µM | activity change, negative = inhibition [13] -3.63% | activity, negative = inhibition [4] 2.43% | Potency [14] > 46 µM | Potency [5] > 46 µM | outcome [6] | Potency [7] | activation [15] 9.18% | activity change, negative = inhibition [8] 6.74% | Potency [9] | Potency [19] | outcome [10] | outcome [11]

CC1=C(C(=O)O)N2C(=O)[C@@H](NC(=O)[C@H](N)C3=CCC=CC3)[C@@H]2SC1
inactive: Potency [9]

O=C(c1cc(C(F)(F)F)cc(C(F)(F)F)c1)N1CCC2(CCCN(Cc3nccs3)C2)CC1
17.8%: max response [8, 26]
inactive: Potency [1] > 11.4 µM | activity change, negative = inhibition [2] -11.4% | Potency [3] | activity, negative = inhibition [4] -17.2% | Potency [5] > 46 µM | outcome [6] | Potency [20] | Potency [7] | Potency [21] | activity change, negative = inhibition [8] -19.9% | Potency [9] | outcome [10] | outcome [11]
-1.38%: max response [8, 27]

COc1ccc(-n2c(=O)c(-c3cc(F)cc(F)c3)nc3cnc(N(C)C)nc32)cc1
inactive: Potency [1] > 11.4 µM | activity change, negative = inhibition [13] 17.5% | Potency [5] > 46 µM | outcome [6] | Potency [20] | activity change, negative = inhibition [8] 5.64% | Potency [17] | Potency [22] | Potency [18] | Potency [9] | Potency [19] | outcome [10] | outcome [11] | Potency [12]
11.6%: max response [8, 26]
18.1%: max response [8, 27]

COc1cc(O)c2c(=O)cc(C)oc2c1CC=C(C)C
7.83%: max response [8, 26]
11.5%: max response [8, 27]
active: Potency [12] 22.1 µM
inactive: Potency [7] | outcome [23] | outcome [24] | activity change, negative = inhibition [8] 15% | Potency [9] | Potency [19] | outcome [10] | outcome [11]

O=c1cnc2cnc(Oc3cccc(Cl)c3)nc2n1Cc1ccc(F)cc1
17.8%: max response [8, 26]
inactive: Potency [1] > 11.4 µM | activity change, negative = inhibition [2] -16% | activity change, negative = inhibition [13] -9.66% | activity, negative = inhibition [4] -7.55% | Potency [14] > 9.22 µM | Potency [5] > 46 µM | outcome [6] | Potency [20] | Potency [7] | activity change, negative = inhibition [8] 3.63% | Potency [9] | Potency [19] | outcome [10] | outcome [11]
active: Potency [3] 15.8 µM | Potency [25] 7.94 µM
21.6%: max response [8, 27]
